Source: PubChem
NPSR antag – antagonists of human neuropeptide S receptor cAMP signaling | Q6W5P4 | CHO-NPSR cells, cAMP TR-FRET, antagonist mode | Potency, µM (highest dose often 38.3 µM), without a hit: at the top dose activity change, negative = inhibition, hits mostly inhibitors | 220,000 compounds, 1% hits | AID 1461; also: nearly all actives have a fitted effect of over 50% in size
IMPase Li inh – IMPase inhibition in cells with lithium potentiation; CHO-M1 cells, IP1 TR-FRET (IP-One), carbachol + lithium; Potency, µM (doses to about 59.4 µM), for the others: at the highest dose activity, negative = IMPase inhibition, most hits filed as inhibitors; 210,000 compounds, 0.35% hits;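 also: IP1 builds up when IMPase is blocked and the TR-FRET signal falls; plate controls were basal vehicle for no effect and high inhibitor control for full effect; nearly all actives have a fitted effect of over 50% in size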
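Readout is a homogeneous TR-FRET IP1 immunoassay (Ex 320, Em 665 and 620), where raised cytosolic IP1 lowers signal. Cells were CHO-M1 treated 30 min at 37C with test compounds plus a little lithium; AC50 values came from Hill-equation fitting.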
RGS12 GoLoco inh – inhibitors of human Gai1-RGS12 GoLoco interaction (red fluorophore); P63096; Gai1:RGS12 GoLoco peptide FP, rhodamine, 10 min; Potency, µM (series often up to 61.6 µM), for the others: at the highest dose activity, negative = inhibition, most hits filed as inhibitors; 230,000 compounds, 0.44% hits; AID 880; active = well fitted inhibition curve with a large enough effect, not every such curve was filed as active; inactive = no such curve, though single readings can be large or run the other way; also: nearly all actives have a fitted effect of over 30% in size
MBNL1 CUG block – inhibitors of human MBNL1 binding to CUG repeat RNA | TR-FRET MBNL1-His/biotin-(CUG)12 binding, 665/545 ratio | Potency, µM (highest dose often 57.5 µM), without a hit: top-dose activity change, negative = inhibition, actives largely listed as inhibitors | AID 2675 | 280,000 compounds, 0.036% hits | Q9NR56; active = well fitted inhibition curve with a large enough effect in the signal ratio, with a control signal flat, not every such curve was filed as active; inconclusive = small, poorly fitted or top-dose-only effect, or effect the other way, or a change in a side signal; inactive = no such curve, though single readings can be large or run the other way; the % refers to the signal ratio
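Compound titration spanned 92 nM–58 uM against the MBNL1-His/biotin-(CUG)12 complex. After 60 min at room temperature with 5 nM streptavidin-XL665 and 0.055 ng/ul terbium anti-His, ratiometric 665/545 nm emission (Ex 340 nm) normalized to controls.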
Tb PFK inh – inhibitors of T. brucei phosphofructokinase; T. brucei PFK, ADP-Glo luminescence; 330,000 compounds, 0.17% hits; AID 485367; Potency, µM (doses to about 57.5 µM), for inactives: top-dose activity, negative = inhibition, usual class: inhibitors;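 also: 0% = uninhibited 1x PFK enzyme wells and -100% = no-enzyme wells; nearly all actives have a fitted effect of over 60% in size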
Target sequence (O15648 whole entry, looked up): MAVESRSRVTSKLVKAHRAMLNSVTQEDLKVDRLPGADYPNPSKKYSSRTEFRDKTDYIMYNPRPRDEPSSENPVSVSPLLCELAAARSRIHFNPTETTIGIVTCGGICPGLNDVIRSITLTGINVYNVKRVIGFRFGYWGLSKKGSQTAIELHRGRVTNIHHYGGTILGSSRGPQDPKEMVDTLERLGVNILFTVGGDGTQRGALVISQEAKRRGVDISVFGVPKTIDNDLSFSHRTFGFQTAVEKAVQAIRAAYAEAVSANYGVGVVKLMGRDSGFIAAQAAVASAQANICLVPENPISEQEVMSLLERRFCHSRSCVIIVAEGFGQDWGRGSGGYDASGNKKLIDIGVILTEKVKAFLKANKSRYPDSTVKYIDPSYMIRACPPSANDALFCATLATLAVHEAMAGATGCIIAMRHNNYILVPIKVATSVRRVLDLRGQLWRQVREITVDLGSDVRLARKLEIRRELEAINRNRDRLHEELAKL
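ADP-Glo luminescence quantified ADP after 45 min at room temperature, with 1.25 nM T. brucei PFK, 0.1 mM ATP and 0.5 mM fructose-6-phosphate in pH 8.0 TEA buffer. qHTS titrations up to 57 µM; curves classified by quality.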
An asterisk follows results filed as active; [ ] = dose if it differs, or a comment. Many of the other results were omitted from the sample, so hits are more common in it than they were. Unless noted, calls follow the shape of the dose curve; as a rule, active = well fitted curve in the direction sought with a large enough effect; inconclusive = small, poorly fitted or top-dose-only effect, or another doubt; inactive = no such curve, though single readings can be large; an effect the other way counts as inactive or inconclusive. Unless noted, % is scaled to controls: 0 for no effect and ±100 for the full control effect; potency is read from the fitted curve at half-maximal effect.

What do the screens show for `Cc1nn2c3ccccc3n(Cc3ccccc3)c2nc1=O`?
NPSR antag: -12%[46.1 µM]; IMPase Li inh: 3%; RGS12 GoLoco inh: -3%; MBNL1 CUG block: -8%; Tb PFK inh: 0%

Results for Cc1cccc(-n2c(=S)[nH]c3c(oc4ccccc43)c2=O)c1 ?
NPSR antag: -37%; IMPase Li inh: 8.9µM*; RGS12 GoLoco inh: -3%; Tb PFK inh: -1%

What do the screens show for `C/C(=N\NC(=O)COc1ccccc1-c1ccccc1)c1ccccn1`?
NPSR antag: 7.9µM*; IMPase Li inh: 32%; RGS12 GoLoco inh: -11%; MBNL1 CUG block: -2%; Tb PFK inh: 14%

Results for COc1ccc(-c2c(-c3ccc(OC)c(C)c3O)n[nH]c2C)cc1 ?
MBNL1 CUG block: 1%; Tb PFK inh: 0%

Results for O=C(c1cc(C(F)(F)F)cc(C(F)(F)F)c1)N1CCC[C@@]2(CCN(c3ccncc3)C2)C1 ?
IMPase Li inh: 2%; RGS12 GoLoco inh: 9%

Results for O=C(O)c1ccc([N+](=O)[O-])c(P(=O)(O)O)c1 ?
IMPase Li inh: -14%; RGS12 GoLoco inh: 3%[14.2 µM]

What do the screens show for `COCCn1c(=NC(=O)c2sc3ccccc3c2Cl)sc2cc(S(N)(=O)=O)ccc21`?
NPSR antag: -28%; IMPase Li inh: 11µM*; RGS12 GoLoco inh: 11%; MBNL1 CUG block: 46%; Tb PFK inh: 3%

What do the screens show for `COC(=O)[C@H](Cc1ccccc1)NC(=O)[C@H]1C[C@@H]1[C@H](NC(=O)OCc1ccccc1)c1ccccc1`?
IMPase Li inh: 9%; RGS12 GoLoco inh: 1%

How did COc1ccc(-c2noc(C(C)NC(=O)c3ccco3)n2)cc1OC (stereo not drawn) do in these assays?
MBNL1 CUG block: 6%; Tb PFK inh: 1%

What do the screens show for `COC(=O)c1c(NC(=O)Nc2ccc(Cl)cc2)sc(C)c1C`?
NPSR antag: 10µM*; IMPase Li inh: inconclusive; RGS12 GoLoco inh: 6%; MBNL1 CUG block: 11%; Tb PFK inh: -1%

Results for CCOC(=O)c1c(CSC(=N)N)n(-c2ccc(Br)cc2)c2cc(Br)c(OC(C)=O)cc12 ?
NPSR antag: 10µM*; IMPase Li inh: 16%; RGS12 GoLoco inh: 0%; MBNL1 CUG block: -18%; Tb PFK inh: 2%

Results for COc1ccc(NS(=O)(=O)c2cc(NC(=O)c3ccco3)ccc2N2CCCCC2)cc1 ?
NPSR antag: -22%; IMPase Li inh: 12%; RGS12 GoLoco inh: 8.9µM*; MBNL1 CUG block: -6%; Tb PFK inh: -2%

How did C=CCOc1c(Cl)cc(CNc2ccc(N(C)C)cc2)cc1OC do in these assays?
NPSR antag: 5µM*; IMPase Li inh: 154%[38.3 µM]; RGS12 GoLoco inh: 22µM*; MBNL1 CUG block: inconclusive; Tb PFK inh: -2%

What do the screens show for `Cc1nc(N2CCN(c3ccccn3)CC2)c2c(C)c(C(=O)Nc3ccc(Br)cc3C)sc2n1`?
MBNL1 CUG block: 2%; Tb PFK inh: -1%

Results for CCOc1ccc(C2/C(=C(/O)c3ccc(OC)cc3)C(=O)C(=O)N2c2cc(C)on2)cc1OC (stereo not drawn) ?
NPSR antag: -11%[46.1 µM]; IMPase Li inh: inconclusive; RGS12 GoLoco inh: 6%; MBNL1 CUG block: 16%; Tb PFK inh: 1%

What do the screens show for `Cc1cc(C)c2sc(C)[n+](CCCS(=O)(=O)[O-])c2c1`?
NPSR antag: -19%; IMPase Li inh: 7%; RGS12 GoLoco inh: 122%; MBNL1 CUG block: -12%; Tb PFK inh: 19%

Results for Cc1ccc(-c2cc(-c3n[nH]c(=S)o3)c3ccccc3n2)cc1 ?
NPSR antag: -41%; IMPase Li inh: 3%; RGS12 GoLoco inh: 9%; MBNL1 CUG block: 27%; Tb PFK inh: 0%

What do the screens show for `COc1ccc(OCC(=O)Nc2cc(-c3nn(C)c(=O)c4ccccc34)ccc2OC)cc1`?
NPSR antag: inconclusive; IMPase Li inh: 7.9µM*; RGS12 GoLoco inh: 1%; MBNL1 CUG block: 5%; Tb PFK inh: -4%

How did CC(C)c1ccc(-n2c(-c3ccccc3)c[n+]3c2CCc2ccccc2-3)cc1 do in these assays?
NPSR antag: 10µM*; IMPase Li inh: 35%; RGS12 GoLoco inh: -7%; MBNL1 CUG block: -2%; Tb PFK inh: 3%

What do the screens show for `CC(=O)c1sc(NC(=O)CCOc2ccccc2)nc1C`?
NPSR antag: -21%; IMPase Li inh: -1%; RGS12 GoLoco inh: 11%; MBNL1 CUG block: 15%; Tb PFK inh: -4%

What do the screens show for `COc1ccc(/C=N/N=C2/CC(C)(C)Cc3n[nH]c(=O)cc32)cc1`?
NPSR antag: -7%; IMPase Li inh: 18%; RGS12 GoLoco inh: 28µM*; MBNL1 CUG block: inconclusive; Tb PFK inh: 0%

How did CCOc1ccc(NC(=O)Nc2cc(OCC(F)(F)F)cc(OCC(F)(F)F)c2)cc1 do in these assays?
NPSR antag: -27%; IMPase Li inh: 19%; RGS12 GoLoco inh: -3%; Tb PFK inh: 3%

How did CCCOc1ccc(C(CC(=O)O)NC(=O)c2sc3ccccc3c2Cl)cc1 (stereo not drawn) do in these assays?
NPSR antag: -29%; IMPase Li inh: 3.2µM*; RGS12 GoLoco inh: 14%; MBNL1 CUG block: 31%; Tb PFK inh: -3%

Results for O=C(c1cc2c(s1)-c1ccccc1OC2)N1CCN(c2ccccn2)CC1 ?
NPSR antag: -18%[46.1 µM]; IMPase Li inh: 10µM*; RGS12 GoLoco inh: 4%; MBNL1 CUG block: 42%; Tb PFK inh: 2%

What do the screens show for `CC(=O)C1=C(C)NC(SCC(=O)c2ccc(F)cc2)=C(C#N)C1c1ccco1` (stereo not drawn)?
NPSR antag: -17%[46.1 µM]; IMPase Li inh: 5%[38.3 µM]; RGS12 GoLoco inh: -1%; MBNL1 CUG block: inconclusive; Tb PFK inh: -2%

What do the screens show for `CCOC(=O)COc1ccccc1/C=C\[N+](=O)[O-]`?
NPSR antag: 7.9µM*; IMPase Li inh: 21%; RGS12 GoLoco inh: -4%; MBNL1 CUG block: -10%; Tb PFK inh: inconclusive

Results for CCOc1ccc(C2C(C(=O)c3ccco3)=C(O)C(=O)N2Cc2cccnc2)cc1OC (stereo not drawn) ?
NPSR antag: -4%[46.1 µM]; IMPase Li inh: 11µM*; RGS12 GoLoco inh: -15%; MBNL1 CUG block: 11%; Tb PFK inh: 4%

What do the screens show for `Cc1ccc(-c2cc(C(F)F)n3ncc(C(=O)Nc4c(C)nn(Cc5c(Cl)cccc5Cl)c4C)c3n2)cc1`?
NPSR antag: -9%[46.1 µM]; IMPase Li inh: 28%[38.3 µM]; RGS12 GoLoco inh: 1%; MBNL1 CUG block: -4%; Tb PFK inh: 0%

Results for O=C1C(Cl)=C(N2CCCCC2)C(=O)C(Cl)=C1c1cnc(N2CCCCC2)s1 ?
NPSR antag: 6.3µM*; IMPase Li inh: 3%; RGS12 GoLoco inh: -14%; MBNL1 CUG block: 35%; Tb PFK inh: -4%

How did CC1CCCCC1Nc1ncnc2sccc12 (stereo not drawn) do in these assays?
MBNL1 CUG block: -5%; Tb PFK inh: 0%

How did CS(=O)(=O)c1cccc(C(=O)Nc2ccc3c(c2)OCCCO3)c1 do in these assays?
MBNL1 CUG block: -2%; Tb PFK inh: -1%

How did O=C(O)CCSc1ccc2ccccc2n1 do in these assays?
NPSR antag: inconclusive; IMPase Li inh: 14µM*; RGS12 GoLoco inh: 10%; MBNL1 CUG block: 29%; Tb PFK inh: 0%

Results for CCNC(=O)NC(=O)CSc1ccc(S(=O)(=O)N2CCCCC2)cn1 ?
Tb PFK inh: -4%
